Laboratory results: PubChem BioAssay AID493168 (National Center for Advancing Translational Sciences (NCATS), 2011)
Inconclusive results are not listed. Values without a mark were called inactive. Calls of active or inactive are those of the source. Calls follow the shape of the dose curve; as a rule, active = well fitted inhibition curve with a large enough effect; inconclusive = small, poorly fitted or top-dose-only effect, or effect the other way; inactive = flat fitted curve, though single readings scatter.
Also: nearly all actives have a fitted effect of over 55% in size.
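For activity change, negative = inhibition in this document: plate controls were DMSO wells for no effect and full inhibition by NEM control for full effect.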
Potency is read from the fitted curve at half-maximal effect.

Each compound was assayed against Ubiquitin carboxyl-terminal hydrolase 2 (Homo sapiens) (UniProt O75604) (assay: Confirmation Assay for Inhibitors of Ubiquitin-specific Protease USP2a Using CHOP2 as the Reporter). Settings: USP2 core, Ub-CHOP2 coupled reporter fluorescence; series mostly up to 38.3 µM; activity change, negative = inhibition: at the top concentration.
Ubiquitin carboxyl-terminal hydrolase 2 (Homo sapiens), sequence (O75604 whole entry, looked up): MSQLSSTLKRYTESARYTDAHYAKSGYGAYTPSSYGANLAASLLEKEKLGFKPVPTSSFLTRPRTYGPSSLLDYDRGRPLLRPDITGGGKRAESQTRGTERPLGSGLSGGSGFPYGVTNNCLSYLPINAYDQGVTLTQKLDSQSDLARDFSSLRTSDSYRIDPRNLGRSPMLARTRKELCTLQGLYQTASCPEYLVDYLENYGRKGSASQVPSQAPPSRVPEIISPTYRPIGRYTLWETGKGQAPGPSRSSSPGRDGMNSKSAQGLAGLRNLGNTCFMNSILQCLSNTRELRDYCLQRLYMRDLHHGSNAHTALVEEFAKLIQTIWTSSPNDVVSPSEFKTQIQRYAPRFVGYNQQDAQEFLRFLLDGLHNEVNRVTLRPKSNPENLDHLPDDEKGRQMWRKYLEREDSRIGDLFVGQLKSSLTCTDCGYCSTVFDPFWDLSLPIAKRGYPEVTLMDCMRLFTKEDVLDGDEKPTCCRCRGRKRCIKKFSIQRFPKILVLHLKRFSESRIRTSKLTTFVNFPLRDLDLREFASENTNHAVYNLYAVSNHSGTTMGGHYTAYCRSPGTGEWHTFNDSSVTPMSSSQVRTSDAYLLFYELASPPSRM
How it was run: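 USP2 core (10 nM final) was preincubated with compound for 30 min at RT in Tris-HCl pH 8.0, CaCl2, beta-mercaptoethanol, CHAPS. Ub-CHOP2 and reporter substrate (25 nM final each) were added, and fluorescence (Ex 485/Em 531 nm) was read after 60 min.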
`CCOc1ccccc1N(CC(=O)NC(C)(C)C)C(=O)c1ccc(CN2CCOCC2)o1` was tested, and the “activity change, negative = inhibition” value was -4.17%. In the case of `c1coc(CNC2CCCCCCC2)c1`, the “activity change, negative = inhibition” value is reported as 2.9%. `COc1cc(/C=N/NC(=O)c2cc(-c3ccccc3)nc3ccccc23)ccc1O` was tested, and the “activity change, negative = inhibition” value was 0.701%. `CCCCn1c(SCC(=O)N2CCC(C)CC2)nc2cc(S(N)(=O)=O)ccc21` was tested, and the “activity change, negative = inhibition” value was -1.05%. With `Cc1ccc(C(=O)CSc2nnc(CNc3nc(-c4ccccc4)cs3)n2C)cc1` the “activity change, negative = inhibition” value was -6.56%. In the case of `COc1ccc(-n2c(=S)[nH]c3cc(C(=O)NCc4ccc(F)cc4)ccc3c2=O)c(OC)c1`, the “activity change, negative = inhibition” value is reported as -2.17%. In the case of `C=C(C)COc1ccc(-c2[nH]ncc2Oc2ccccc2OCC)c(O)c1`, the “activity change, negative = inhibition” value is reported as 0.628%. For `Oc1c(Cl)cc(Cl)c(Cl)c1Cc1c(O)c(Cl)cc(Cl)c1Cl`, the Potency was 5.21 µM (active). In the case of `Cc1n[nH]c(C)c1S(=O)(=O)N1CCCC(C(=O)NC2CCCc3ccccc32)C1` (configuration not stated), the “activity change, negative = inhibition” value is reported as -2.73%. With `O=S(=O)(Nc1cccc(-c2cn3c(n2)SCC3)c1)c1ccc(F)cc1F` the “activity change, negative = inhibition” value was -19.9%. `Cn1c(C(=O)N2CCN(Cc3ccc4c(c3)OCO4)CC2)cc2sccc21` was tested, and the “activity change, negative = inhibition” value was -0.858%. With `C[C@H](CO)N1C[C@H](C)[C@@H](CN(C)S(=O)(=O)c2cn(C)cn2)Oc2ccc(NC(=O)Cn3cnnn3)cc2C1=O` the “activity change, negative = inhibition” value was 4.41%. For `COc1cccc(C(=O)NCc2ccc3[nH]c(C)cc3c2)c1`, the “activity change, negative = inhibition” value was -0.781%. With `Cc1ccccc1N=C1NC(=O)CS1` the “activity change, negative = inhibition” value was 4.13%. `CCOC(=O)N1CCN(C(=O)c2cc3c(ccc4ccccc43)oc2=O)CC1` was tested, and the “activity change, negative = inhibition” value was 0.893%. With `CC(C)N(C(=O)c1sc2cc([N+](=O)[O-])ccc2c1Cl)C(C)C` the “activity change, negative = inhibition” value was 1.04%. For `CC(C)n1nc(C(=O)Nc2ccccc2N2CCOCC2)c2ccccc2c1=O`, the “activity change, negative = inhibition” value was 0.877%.
